# Results taken from PubChem BioAssay.
# Values joined by “and” are separate entries in the source; they are usually repeats but may differ in a detail not shown here. Equal values may be shown once. Inconclusive results are not listed. Active and inactive are the calls of the source. Cut-off read from the data, not from the text of the source, unless noted: active = inhibition above about 80%; inactive = the rest.
# Assays:
# [1] = tested on: Neuropilin-2 / VEGF-C interaction (human); assay: inhibitors of NRP2–VEGF-C binding, biochemical, microplate binding format, z-score (AID 743281; call rule not given here); settings: microplate NRP2/VEGF-C binding assay; stronger effect = lower value
# [2] = growth inhibition of DIPG glioma cells, dose response, cell-based, SU-DIPG-XIII, MIPE5.0, CellTiter-Glo, qHTS (AID 1347064; cut-off not given, nearly all actives have AC50 up to about 23 µM;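 for AC50: cells exposed to compound for 48 hours before the viability read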); settings: SU-DIPG-XIII viability, CellTiter-Glo ATP luminescence
# [3] = target: ATP-dependent translocase ABCB1 (Homo sapiens) (UniProt P08183); assay: MDR1 (ABCB1) efflux transporter inhibition, cell-based (AID 377; in the data active = fluorescence slope change above about 50%); settings: MDR1-expressing cells, fluorescent substrate accumulation slope; stronger effect = higher value; concentration not given here
# [4] = circadian clock period modulators, cell-based, LOPAC library, luminescence reporter (AID 2774; call rule not given here;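 note: values are relative to mean of DMSO wells on each plate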); settings: circadian reporter cells, at 7 µM, actives lie on both sides
# [5] = liver-stage malaria parasite growth inhibition, primary screen, cell-based, HepG2, luciferase luminescence, HepG2 viability (AID 624349; in the data active = parasite load remaining mostly below about 12%, no sharp cut-off; inactive = mostly above about 10%;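 note: 100% = mean of DMSO negative control wells on the same plate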); settings: P. berghei liver stage in HepG2, luciferase luminescence, concentration not given here; parasite load remaining: stronger effect = lower value; viability: measured here: HepG2 viability without parasites
# [6] = CRL2098 osteosarcoma cell growth inhibition, synergistic combos for chromothripsis tumors, BGB or cisplatin IC20 combos (AID 1671454); settings: CRL2098 osteosarcoma cells, drug combinations, stronger effect = higher value;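 note: cells exposed for 96 h before readout; 0% = vehicle DMSO and 100% = killing by high DMSO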
# [7] = HD-MB03 medulloblastoma cell growth inhibition, synergistic combos for chromothripsis tumors, BGB or cisplatin IC20 combos (AID 1671455; in the data active = inhibition above about 83%;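 note: 0% = vehicle DMSO and 100% = high DMSO as cytotoxic control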); settings: HD-MB03 medulloblastoma cells, stronger effect = higher value
# [8] = UWB1.289 ovarian carcinoma cell growth inhibition, synergistic combos for chromothripsis tumors, BGB or cisplatin combos (AID 1671456); settings: UWB1.289 ovarian carcinoma cells, stronger effect = higher value;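 note: cells exposed to compound for four days; 0% = vehicle DMSO and 100% = killing by high DMSO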
# [9] = LFS_MB_2R medulloblastoma cell growth inhibition, synergistic combos for chromothripsis tumors, cisplatin combos (AID 1671457); settings: LFS_MB_2R medulloblastoma cells, stronger effect = higher value;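 note: cells exposed to compound for four days before readout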
# [10] = UWB1.289_BRCA1 ovarian cancer growth, cell-based, BGB or cisplatin combinations (AID 1671459); settings: UWB1.289 BRCA1 ovarian carcinoma, drug combinations, stronger effect = higher value
# [11] = human astrocyte viability loss, single and combined drugs, cytotoxicity control for chromothriptic childhood tumor combination screen, cell-based, BGB or cisplatin IC20 combos (AID 1671460); settings: Human astrocytes, drug combinations, stronger effect = higher value;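 note: cells exposed to compounds for 96 hours before viability readout; 0% = vehicle and 100% = killing control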
# [12] = antimalarial activity against Dd2 strain (AID 2302;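 active = growth inhibition above 50% at the single 2 µM test dose, taken to imply half-maximal potency below 2 µM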;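 note: 0% = DMSO untreated growth and 100% = chloroquine plus artemisinin killed control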); settings: P. falciparum Dd2 in RBCs, LDH growth readout, 72 h; at 2 µM; stronger effect = higher value
# [13] = target: L-lactate dehydrogenase (Plasmodium falciparum (isolate CDC / Honduras)) (UniProt Q27743); assay: PfLDH activity inhibition – cell lysate, 3D7 strain, counter-screen for P. falciparum growth inhibition project (AID 2304; call rule not given here;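 note: 0% = vehicle and 100% = reference inhibitor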); settings: P. falciparum 3D7 crude extract, LDH APAD/NBT absorbance; at 2 µM; stronger effect = higher value
# [14] = inhibition of 3D7 malaria parasite growth – strain 3D7 (AID 2306; call rule not given here;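 note: 0% = DMSO wells and 100% = chloroquine plus artemisinin control wells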); settings: P. falciparum 3D7 erythrocytic growth, LDH absorbance, 72 h; at 2 µM; stronger effect = higher value
# ATP-dependent translocase ABCB1 (Homo sapiens), sequence (P08183 whole entry, looked up): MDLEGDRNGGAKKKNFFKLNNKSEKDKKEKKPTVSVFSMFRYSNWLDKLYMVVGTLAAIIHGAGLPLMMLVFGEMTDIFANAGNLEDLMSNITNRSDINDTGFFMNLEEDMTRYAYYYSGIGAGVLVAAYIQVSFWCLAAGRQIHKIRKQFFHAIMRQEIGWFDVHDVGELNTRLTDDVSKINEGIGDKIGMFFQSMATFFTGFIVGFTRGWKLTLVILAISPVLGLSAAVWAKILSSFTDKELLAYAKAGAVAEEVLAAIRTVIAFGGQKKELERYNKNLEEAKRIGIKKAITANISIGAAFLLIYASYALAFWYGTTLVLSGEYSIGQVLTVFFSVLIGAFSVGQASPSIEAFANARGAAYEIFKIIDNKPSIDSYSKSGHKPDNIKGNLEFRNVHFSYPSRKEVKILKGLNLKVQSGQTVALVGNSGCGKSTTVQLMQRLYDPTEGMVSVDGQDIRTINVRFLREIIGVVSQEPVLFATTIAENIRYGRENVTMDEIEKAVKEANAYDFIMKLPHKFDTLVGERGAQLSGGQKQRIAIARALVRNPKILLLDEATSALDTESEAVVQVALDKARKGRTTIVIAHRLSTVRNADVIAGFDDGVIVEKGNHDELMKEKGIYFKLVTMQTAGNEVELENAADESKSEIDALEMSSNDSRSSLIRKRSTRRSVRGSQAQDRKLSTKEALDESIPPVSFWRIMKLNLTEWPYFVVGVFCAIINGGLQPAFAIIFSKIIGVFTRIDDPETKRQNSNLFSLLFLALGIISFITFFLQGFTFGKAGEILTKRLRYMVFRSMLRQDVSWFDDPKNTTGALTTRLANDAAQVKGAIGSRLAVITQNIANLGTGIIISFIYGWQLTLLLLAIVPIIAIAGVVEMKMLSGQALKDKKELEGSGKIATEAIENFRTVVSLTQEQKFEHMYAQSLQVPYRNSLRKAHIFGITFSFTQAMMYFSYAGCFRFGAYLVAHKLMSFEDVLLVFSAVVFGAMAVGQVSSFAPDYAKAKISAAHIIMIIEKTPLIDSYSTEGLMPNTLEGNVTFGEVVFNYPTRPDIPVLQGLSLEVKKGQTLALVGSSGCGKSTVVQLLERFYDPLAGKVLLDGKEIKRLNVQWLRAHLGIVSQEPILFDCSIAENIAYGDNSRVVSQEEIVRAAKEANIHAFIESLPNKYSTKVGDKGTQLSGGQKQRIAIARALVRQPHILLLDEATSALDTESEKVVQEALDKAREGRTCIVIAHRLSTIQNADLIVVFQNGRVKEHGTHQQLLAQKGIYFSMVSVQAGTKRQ
# L-lactate dehydrogenase (Plasmodium falciparum (isolate CDC / Honduras)), sequence (Q27743 whole entry, looked up): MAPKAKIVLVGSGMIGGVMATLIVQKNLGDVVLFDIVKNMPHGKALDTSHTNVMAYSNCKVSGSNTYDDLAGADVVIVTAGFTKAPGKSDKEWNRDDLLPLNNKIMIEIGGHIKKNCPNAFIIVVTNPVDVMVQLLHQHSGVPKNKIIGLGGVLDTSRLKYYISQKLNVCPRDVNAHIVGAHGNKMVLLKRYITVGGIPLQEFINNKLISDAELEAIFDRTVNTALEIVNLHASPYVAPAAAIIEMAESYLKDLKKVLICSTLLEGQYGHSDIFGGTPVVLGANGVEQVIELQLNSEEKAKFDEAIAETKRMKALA
smiles,measurement,setting,value
CN[C@H]1CC[C@@H](c2ccc(Cl)c(Cl)c2)c2ccccc21,z-score,[1],-0.0357 (inactive)
same,AC50,[2],26.3 µM (active)
NC(=O)c1cnccn1,fluorescence slope change,[3],13.7% (inactive)
same,period change,[4],0 h (inactive)
same,outcome,[2],inactive
CCCCCCNC(=O)n1cc(F)c(=O)[nH]c1=O,parasite load remaining,[5],405% (inactive) and 109% (inactive)
same,viability,[5],90% and 80.4%
same,z-score,[1],0.686 (inactive)
same,inhibition,[6]; at 0.5 µM,-23.4% (inactive) and -30.5% (inactive)
same,inhibition,"[6]; measured here: combination with BGB at IC20, at 0.5 µM",-16.8% and -6.28%
same,inhibition,"[6]; measured here: combination with cisplatin at IC20, at 0.5 µM",-120% and -21%
same,inhibition,[7]; at 0.5 µM,-1.02% (inactive) and -7.18% (inactive)
same,inhibition,"[7]; measured here: combo with BGB at IC20, at 0.5 µM",-21.9% and -3.96%
same,inhibition,"[7]; measured here: combo with cisplatin at IC20, at 0.5 µM",21% and -14.9%
same,inhibition,[8]; at 0.5 µM,5.77% (inactive) and 18.7% (inactive)
same,inhibition,"[8]; measured here: inhibition with BGB combination, at 0.05 µM",-24.4% and -30.3%
same,inhibition,"[8]; measured here: inhibition with cisplatin combination, at 0.05 µM",-28.4% and -20.9%
same,inhibition,[9]; at 0.5 µM,-18.7% (inactive) and -16.7% (inactive)
same,inhibition,"[9]; measured here: combination with cisplatin, at 0.5 µM",-15.8% and -16.6%
same,inhibition,"[9]; measured here: combination with cisplatin, at 5 µM",-25.7% and -25.2%
same,inhibition,"[10]; BGB combination, concentration series, at 5 µM",34.1% and 35.2%
same,inhibition,[10]; at 0.5 µM,11% (inactive) and 22.4% (inactive)
same,inhibition,"[10]; cisplatin combination, concentration series, at 5 µM",14.4% and 26.3%
same,inhibition,[11]; at 0.5 µM,7.08% (inactive) and 16.2% (inactive)
same,inhibition,"[11]; measured here: combo with BGB IC20, at 0.5 µM",-8.62% and 3.35%
same,inhibition,"[11]; measured here: combo with cisplatin IC20, at 0.5 µM",18.1% and 20.7%
Cc1onc(-c2c(Cl)cccc2Cl)c1C(=O)N[C@@H]1C(=O)N2[C@@H]1SC(C)(C)[C@@H]2C(=O)O,fluorescence slope change,[3],74.3% (active)
NS(=O)(=O)c1cc2c(cc1C(F)(F)F)NC(Cc1ccccc1)NS2(=O)=O (stereo unspecified),fluorescence slope change,[3],16.6% (inactive)
NS(=O)(=O)c1cc2c(cc1Cl)NC=NS2(=O)=O,period change,[4],0.02 h (inactive)
same,outcome,[2],inactive
COC(=O)Nc1nc2ccc(C(=O)c3ccccc3)cc2[nH]1,fluorescence slope change,[3],92.4% (active)
same,AC50,[2],0.417 µM (active)
NC(=O)N1c2ccccc2CC(=O)c2ccccc21,z-score,[1],0.598 (inactive)
CCc1nc(N)nc(N)c1-c1ccc(Cl)cc1,growth inhibition,[12],0% (inactive) and -1% (inactive)
same,inhibition,[13],-5% (inactive) and 5% (inactive)
same,growth inhibition,[14],94% (active) and 93% (active)
